# Source: ChEMBL document CHEMBL3433997, “St. Jude Leishmania screening dataset” (2016)
# Biological target: Solute carrier family 2, facilitated glucose transporter member 1 (Homo sapiens) (UniProt P11166)
# Experiment: ST_JUDE_LEISH: Cytotoxicity at 2uM final concentration against transgenic Leishmania Mexicana promastigotes LmGLUT1 that are glucose transport deficient and complemented with the human glucose transporter GLUT1. Activity is measured by DNA content using SYBR green in vitro
# Type: functional
# Chain of Solute carrier family 2, facilitated glucose transporter member 1 (Homo sapiens) (P11166 whole entry): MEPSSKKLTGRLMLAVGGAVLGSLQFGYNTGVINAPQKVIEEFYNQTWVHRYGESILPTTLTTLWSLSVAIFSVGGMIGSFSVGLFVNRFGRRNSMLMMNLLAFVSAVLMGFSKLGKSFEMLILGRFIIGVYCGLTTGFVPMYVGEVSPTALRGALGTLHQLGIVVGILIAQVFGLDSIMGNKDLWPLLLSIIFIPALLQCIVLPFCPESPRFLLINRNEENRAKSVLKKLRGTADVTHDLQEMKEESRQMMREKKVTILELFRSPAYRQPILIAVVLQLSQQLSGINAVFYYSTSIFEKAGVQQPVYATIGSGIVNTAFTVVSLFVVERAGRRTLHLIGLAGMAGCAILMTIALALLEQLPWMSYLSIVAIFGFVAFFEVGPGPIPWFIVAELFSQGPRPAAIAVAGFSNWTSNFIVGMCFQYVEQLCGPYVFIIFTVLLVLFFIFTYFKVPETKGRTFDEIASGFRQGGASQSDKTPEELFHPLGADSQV
row,Structure (SMILES),inhibition [%]
1,CC(=O)Nc1ccc(Nc2c3ccccc3nc3ccccc23)cc1,8.17
2,Cc1nc(-c2cccc3c(NC(=O)N4CCc5cc6nccc(N7CCN(C)CC7)c6cc54)cccc23)no1,1.15
3,O=C(C=Cc1ccc(Cl)c(Cl)c1)NCCCCCN1CCC(CCNS(=O)(=O)c2ccc(F)cc2)CC1,1.24
4,COc1ccc(CN(C)CCCOc2ccc(NC(=O)c3cccc4c(=O)c5cccc(C)c5[nH]c34)cc2)cc1OC,4.56
5,CCOc1ccccc1NC(=O)C(Sc1nc(C)cc(C)c1C#N)c1ccccc1 (stereo not given),6.11
6,N=C(N)c1ccc(-c2cc3ccc(C(=N)N)cc3[nH]2)cc1,62.9
7,COc1ccc(CNC2CCN(C)CC2)cc1-c1ccc(S(=O)(=O)NC2CCC2)s1,1.49
8,CCCc1ccc(C(=O)N2C(c3nccs3)C(C(N)=O)CC2(CC(C)C)C(=O)O)cc1 (stereo not given),1.38
9,CN(C)C(CNC(=O)c1cc(-c2ccncc2)c(-c2ccc(NC(=O)Nc3cccc(F)c3)cc2)o1)c1ccccc1 (stereo not given),0.98
10,Fc1ccc2[nH]c(-c3cccc(-c4ccc(CNCC5CCCO5)cc4)c3)nc2c1 (stereo not given),1.13
11,COc1cc2nc(N3CCC(CNCc4ccc(-c5ccc(C(F)(F)F)cc5)cc4)CC3)nc(N)c2cc1OC,106
12,O=[N+]([O-])c1cccc(-c2nc3cc(C4=NC5CCCCC5N4)ccc3[nH]2)c1 (stereo not given),0.61
13,COc1cc(N(Cc2ccccc2C)S(=O)(=O)Cc2ccccc2[N+](=O)[O-])c(OC)cc1Cl,3.26
14,N#Cc1ccc(CNCCCCCCCNCc2ccc(-c3ccccc3)cc2)cc1,4.19
15,COc1cc(NC(=O)c2sc(-c3ccc(Cl)cc3)cc2NC(=O)c2ccncc2)ccc1OCCN1CCCC1,7.57
